High-throughput results (PubChem)
Rows were chosen to be rich in hits. Some 5.7% of all compounds tested hit in one or more screens of this group.
hcDAF-12 act: H. contortus DAF-12 nuclear receptor activators, primary screen, cell-based, luminescence, HEK293, lit1-tk-luc reporter; HEK293 hcDAF-12 lit1-tk-luc reporter; 0% DMSO, 100% Δ7-dafachronic acid; activation, % at 6.8 µM; actives 1.4% (n = 370,000);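 active = activation above the mean of all tested compounds plus 3 SD, cut at about 5.5% in these data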;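 also: 100% = response to 3 µM Δ7-dafachronic acid high control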
AHR act: AHR activators, primary screen, cell-based, luminescence, luciferase reporter, human | actives 2.5% (n = 320,000) | activation, % at 5 µM | AID 2796, 2010 | AHR-responsive luciferase reporter cells | Aryl hydrocarbon receptor (Homo sapiens), P35869; in the data active = activation above about 47%;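 also: 0% = vehicle wells and 100% = reference agonist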
DAX1 inh-1: DAX1 (NR0B1) inhibitors on StAR promoter, primary screen, cell-based, luminescence, SF-1 (NR5A1), full-length DAX-1; HEK293T StAR-luciferase reporter, SF-1/DAX-1 repression relief; inhibition, % at 6.8 µM; actives 1.1% (n = 370,000);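 active = inhibition above the mean over all tested compounds plus 3 SD, cut at about 3.6% in these data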;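 also: 0% = DAX-1 cells with DMSO and 100% = cells lacking DAX-1 with DMSO; higher inhibition means more luminescence from relief of DAX-1 repression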
ssDAF-12 act: S. stercoralis DAF-12 nuclear receptor activators, primary screen, cell-based, luminescence, HEK293, GRIP1 co-expression, lit1-tk-luc. activation, % at 6.8 µM. actives 1% (n = 370,000). Nuclear hormone receptor DAF-12 (Strongyloides stercoralis). HEK293 ssDAF-12/GRIP1 lit1-tk-luc reporter; % of 3 µM dafachronic acid response;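 active = activation above the mean over all tested compounds plus 3 SD, cut at about 0.9% in these data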;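 also: 0% = DMSO-only wells and 100% = 3 µM delta7-dafachronic acid wells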
DAX1 inh-2: DAX1 (NR0B1) inhibitors, primary screen, cell-based, HEK293, Gal4-DAX1, luciferase luminescence; Nuclear receptor subfamily 0 group B member 1 (Homo sapiens), P51843; HEK293 Gal4-DAX1 luciferase reporter; inhibition, % at 6.75 µM; actives 0.99% (n = 340,000); AID 504766, 2011;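 active = inhibition above the mean over all tested compounds plus 3 SD, cut at about 4.2% in these data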;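 also: 0% = DAX1-transfected cells with DMSO and 100% = empty-vector control cells with DMSO; inhibition shows as a rise in luminescence from relieved DAX1 repression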
Target sequence (P51843 207-470 limits assumed): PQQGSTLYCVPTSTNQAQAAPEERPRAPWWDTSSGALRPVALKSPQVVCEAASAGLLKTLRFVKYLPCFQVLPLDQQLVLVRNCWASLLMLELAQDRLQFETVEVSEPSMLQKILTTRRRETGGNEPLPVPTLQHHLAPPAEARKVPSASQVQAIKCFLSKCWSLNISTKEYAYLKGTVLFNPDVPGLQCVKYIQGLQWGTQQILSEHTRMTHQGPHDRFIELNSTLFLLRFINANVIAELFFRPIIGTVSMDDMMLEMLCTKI
hgDAF12 agonist: H. glycines DAF-12 receptor agonists, primary screen, cell-based, luminescence, HEK293, GAL4 fusion, UAS-luciferase | Nuclear hormone receptor DAF-12 (Heterodera glycines), GAL4 fusion | HEK293 GAL4-hgDAF12 UAS-luciferase reporter, agonist luminescence; normalized to butyrate control | activation, % at 6.8 µM | actives 1.8% (n = 370,000) | AID 687014, 2013;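 active = activation above a cutoff set at the mean of all screened compounds plus 3 SD, cut at about 10% in these data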;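 also: 0% = DMSO wells and 100% = sodium butyrate wells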
LXRb hcDAF ctr: LXR agonists, Gal4 luciferase reporter, confirmation, counter-screen for hcDAF-12 agonist project, cell-based, luminescence, HEK293, H. contortus campaign. HEK293 Gal4-LXR tk-luc reporter, 24 h; normalized: DMSO 0%, positive control 100%. 3,400 tested, under 10 active. shares compounds with hcDAF-12 act. activation, % at 6.8 µM;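 active = mean percent activation of the reporter above a cutoff set as the average over tested compounds plus their standard deviation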
hcDAF12 ag: H. contortus DAF-12 receptor agonists, confirmation, cell-based, luminescence, HEK293, lit1-tk-luc, triplicate; shares compounds with hcDAF-12 act; HEK293 hcDAF-12 lit1-tk-luc reporter; % of Δ7-dafachronic acid response; activation, % at 6.8 µM; actives 61% (n = 3,400); AID 743032, 2013;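 active = mean activation across triplicate tests above the threshold derived from the earlier primary screen, cut at about 5.5% in these data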;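 also: 0% = DMSO only wells and 100% = 3 µM Δ7-dafachronic acid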
hgDAF12 conf: H. glycines DAF-12 receptor agonists, confirmation, cell-based, luminescence, HEK293, GAL4-LBD fusion; shares compounds with hgDAF12 agonist; HEK293 GAL4-hgDAF12 luciferase reporter, agonist mode; percent of butyrate response; activation, % at 6.8 µM; actives 80% (n = 3,300); AID 743050, 2013;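 active = mean activation over triplicate wells above the hit cutoff derived from the earlier primary screen, cut at about 11% in these data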;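 also: 0% = DMSO low control and 100% = 2 mM sodium butyrate high control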
LXR ag 2: LXR agonists, Gal4 luciferase reporter, confirmation, counter-screen for hgDAF-12 agonist project, cell-based, luminescence, HEK293, H. glycines campaign; AID 743051, 2013; shares compounds with hgDAF12 agonist; 24 h; 3,300 tested, under 10 active; activation, % at 6.8 µM;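 active = mean activation of the triplicate above a set limit carried over from the primary screen, none filed active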
Active calls of the source: *; . = no result given.

SMILES | hcDAF-12 act | AHR act | DAX1 inh-1 | ssDAF-12 act | DAX1 inh-2 | hgDAF12 agonist | LXRb hcDAF ctr | hcDAF12 ag | hgDAF12 conf | LXR ag 2
Cc1ccn2cc(-c3ccc(Br)cc3)nc2c1 | 12* | 74* | 3.7* | 1 | -3 | 14* | 1 | 8.4* | 13* | 1
FC(F)Oc1ccc(NC(=S)NNc2ccnc3cc(Cl)ccc23)cc1 | -1 | 7 | -1 | -1 | -3 | 1 | . | . | . | .
O=C(O)CCN1C(=O)/C(=C/c2ccc(-c3nc4ccccc4s3)o2)SC1=S | 3 | 8 | 0 | 0 | 1 | 0 | . | . | . | .
COc1ccc(O)c(/C=N/Nc2nc3ccccc3[nH]2)c1 | 0 | 24 | -1 | -1 | 1 | -3 | . | . | . | .
Cc1cc(C)c2c(N)c(C(=O)c3ccccc3)oc2n1 | 0 | -6 | -1 | -1 | 1 | 0 | . | . | . | .
Cc1ccc(C(=O)Nc2ccccc2Cl)cc1 | 12* | 13 | 3 | 1.2* | 7.1* | 13* | 2 | 7.3* | 16* | 1
CN(C)c1ccc(-c2nc3ccccn3c2/N=C/c2ccc(Br)cc2)cc1 | 7.5* | 47* | 3 | 1.4* | 0 | 16* | 1 | 5 | 8 | 1
Fc1ccccc1N1CCN(c2cnc3ccccc3n2)CC1 | 6.6* | -5 | 3 | 1 | -1 | 19* | 1 | 5 | 17* | 1
Oc1ccc(-c2csc(Nc3ncccn3)n2)cc1 | 7.0* | 37 | 3 | 0 | 1 | 18* | 2 | 8.4* | 10 | 1
O=C(Nc1ccccc1O)c1csc2c1CCCC2 | 7.4* | 31 | 2 | 1 | 2 | 16* | 1 | 10* | 13* | 0
O=C(/C=C/c1ccco1)NC(=S)Nc1cc(-c2nc3ccccc3s2)ccc1Cl | 12* | 30 | 3 | 2.8* | 2 | 15* | 0 | 5 | 6 | 0
Cc1ccc(NC(=O)C2CCN(C(=O)c3cccs3)CC2)c(C)c1 | -2 | 1 | 0 | -2 | 0 | -1 | . | . | . | .
Cn1c2nc3ccccc3c-2nc2ccccc21 | 8.3* | . | 2 | 0 | 2 | 16* | 0 | 6.7* | 15* | 0
CC(C)N=Cc1c(O)[nH]c2ccccc12 | 1 | 5 | 0 | -1 | 0 | 2 | . | . | . | .
O=S1(=O)CC(N2CCCCC2)C1CN1CCCCC1 (stereo not given) | -1 | . | -1 | -1 | 1 | -2 | . | . | . | .
